{"source": "the antibiotic and cytotoxicity screens of Wong et al. (2023)", "note": "Hit rate of the full screen: of about 39,000 compounds, about 3,300 (8.5%) were called active. This is one part of a sample in which actives are shown more often than they occur."}
{"test_system": "HepG2", "test": "cytotoxicity call (relative viability < 0.9)", "conditions": "10 µM"}
{"smiles": "O=C(NC[C@H]1CC[C@@H]2NC[C@@H]2O1)C1CCCC1", "cytotoxicity call": "inactive"}
{"smiles": "C[N+]1(C)C2CC(OC(=O)C(CO)c3ccccc3)CC1C1OC12.[Br-]", "note": "(centres undefined)", "cytotoxicity call": "inactive"}
{"smiles": "CN1C(=O)NC(=O)/C(=C\\C=C\\c2ccco2)C1=O", "cytotoxicity call": "inactive"}
{"smiles": "COc1cccc(-c2ccc3c(CCN)c[nH]c3c2)c1", "cytotoxicity call": "active"}
{"smiles": "O=C(O)C[C@H]1CC[C@@H]2NC[C@H](O)COC[C@H]2O1", "cytotoxicity call": "inactive"}
{"smiles": "CC[C@@H]1/C=C/C=C/C[C@H](C)[C@@H](O)[C@](C)(O)C(=O)[C@H](C)[C@@H](O)[C@H](C)C(=O)[C@H](C)[C@@H](O)[C@H](C)/C=C/C(=O)O[C@H]2[C@@H](C)[C@@H](CC1)O[C@@]1(CC[C@@H](C)[C@@H](C[C@H](C)O)O1)[C@@H]2C", "cytotoxicity call": "inactive"}
{"smiles": "C[C@H]1CN([C@@H](C)CO)C(=O)CCCn2cc(nn2)CO[C@@H]1CN(C)C(=O)Oc1ccc2ccccc2c1", "cytotoxicity call": "inactive"}
{"smiles": "CCOc1ccc(N2CCNCC2)nn1", "cytotoxicity call": "inactive"}
{"smiles": "NCCc1[nH]nc2c1CCCC2", "cytotoxicity call": "inactive"}
{"smiles": "CCn1cc(C(=O)[O-])c(=O)c2cc3c(cc21)OCO3.[K+]", "cytotoxicity call": "inactive"}
{"smiles": "CC1CCC2(NC1)OC1CC3C4CC=C5CC(O)CCC5(C)C4CCC3(C)C1C2C", "note": "(centres undefined)", "cytotoxicity call": "inactive"}
{"smiles": "CCC(c1cccc(O)c1)C(C)CN(C)C.Cl", "note": "(centres undefined)", "cytotoxicity call": "inactive"}
{"smiles": "C1CCC(NC2CCCCC2)CC1", "cytotoxicity call": "inactive"}
{"smiles": "c1cncc(N2CCNCC2)c1", "cytotoxicity call": "inactive"}
{"smiles": "COC(=O)C[C@@H]1CC[C@@H]2NC[C@H](O)COC[C@H]2O1", "cytotoxicity call": "inactive"}
{"smiles": "CC1(C)C(O)CC(O)C2(C)C1CC(=O)C1(C)C2CCC2(C)C(c3ccoc3)OC(=O)C3OC321", "note": "(centres undefined)", "cytotoxicity call": "inactive"}
{"smiles": "C[C@H](CO)N1C[C@H](C)[C@H](CN(C)C(=O)Oc2ccc3ccccc3c2)OCc2cnnn2CCCC1=O", "cytotoxicity call": "inactive"}
{"smiles": "C[C@@H](N)C(=O)N[C@@H](CO)C(=O)N[C@H](C(=O)N[C@H](C(=O)N[C@H](C(=O)N[C@@H](CC(N)=O)C(=O)N[C@@H](Cc1ccc(O)cc1)C(=O)N[C@H](C(N)=O)[C@@H](C)O)[C@@H](C)O)[C@@H](C)O)[C@@H](C)O", "cytotoxicity call": "inactive"}
{"smiles": "Cn1ccnc1C(=O)N[C@H]1CN[C@@H]2CCCO[C@@H]12", "cytotoxicity call": "inactive"}
{"smiles": "O=C1[O][SbH]23[O]C(=O)[C@H]([O]2)[C@H]2[O][SbH]4([O]C(=O)[C@H]([O]4)[C@H]1[O]3)[O]C2=O", "cytotoxicity call": "active"}
{"smiles": "O=C(O)CN1C[C@@H]2C(NC(=O)c3ccno3)[C@H]2C1", "note": "(some centres undefined)", "cytotoxicity call": "inactive"}
{"smiles": "CCC(N)C(O)c1ccc(O)c(O)c1.Cl", "note": "(centres undefined)", "cytotoxicity call": "active"}
{"smiles": "CC12CCC(O)CC1CCC1C2CC(O)C2(C)C(C3=CC(=O)OC3)CCC12O", "note": "(centres undefined)", "cytotoxicity call": "active"}
{"smiles": "[N-]=[N+]=NCc1ccccc1C[C@@]1(C(=O)NCCN2CCOCC2)N=C(c2ccc(OCCCO)cc2)O[C@@H]1c1ccccc1N=[N+]=[N-]", "cytotoxicity call": "active"}
{"smiles": "Cc1ccc(OC(=O)N(C)C[C@H]2OCc3ccccc3-c3c(n(C)c4ccccc34)C(=O)N([C@H](C)CO)C[C@H]2C)cc1", "cytotoxicity call": "inactive"}
{"smiles": "COc1ccc([C@H]2CC(=O)N3CCNC[C@@H]23)cc1", "cytotoxicity call": "inactive"}
{"smiles": "CNC[C@@H](O)c1ccc(O)c(OC)c1", "cytotoxicity call": "inactive"}
{"smiles": "CC(C)[C@@H](Br)C(=O)NC(N)=O", "cytotoxicity call": "inactive"}
{"smiles": "COc1ccc(OC)c(C(O)C(C)N)c1.Cl", "note": "(centres undefined)", "cytotoxicity call": "active"}
{"smiles": "CN[C@H]1C[C@@H](N)[C@H](O)[C@@H](O[C@@H]2O[C@H](CO)[C@H](O)[C@@H]3O[C@@]4(O[C@H]23)O[C@H]([C@@H](N)CO)[C@H](O)[C@H](O)[C@H]4O)[C@@H]1O", "cytotoxicity call": "inactive"}
{"smiles": "C[C@H](O)[C@]12[C@@H]3CC=C[C@H]1N2CC3", "note": "(some centres undefined)", "cytotoxicity call": "inactive"}
{"smiles": "CN(C)C(=O)C(CCN1CCC(O)(c2ccc(Cl)cc2)CC1)(c1ccccc1)c1ccccc1.Cl", "cytotoxicity call": "active"}
{"smiles": "C[C@@]12C(=O)OC(=O)[C@]1(C)[C@H]1CC[C@@H]2O1", "cytotoxicity call": "active"}
{"smiles": "c1ccc(N2CCNCC2)nc1", "cytotoxicity call": "inactive"}
{"smiles": "C[C@@H]1[C@H](O)[C@@H](C)/C=C\\C=C/CC\\C=C/C=C\\C=C/C=C\\[C@H](O[C@@H]2O[C@H](C)[C@@H](O)[C@H](N)[C@@H]2O)C[C@@H]2O[C@](O)(C[C@@H](O)[C@H](O)CC[C@@H](O)C[C@@H](O)C[C@@H](O)CC(=O)O[C@H]1C)C[C@H](O)[C@H]2C(=O)O", "cytotoxicity call": "inactive"}
{"smiles": "CCOP(=S)(OCC)SCSP(=S)(OCC)OCC", "cytotoxicity call": "inactive"}
{"smiles": "O=C(O)C[C@@H]1CC[C@H]2NC[C@H](O)COC[C@@H]2O1", "cytotoxicity call": "inactive"}
{"smiles": "C[C@@H]1O[C@@H](O[C@@H]2C[C@@H](O)[C@]3(CO)[C@H]4[C@H](O)C[C@]5(C)[C@@H](C6=CC(=O)OC6)CC[C@]5(O)[C@@H]4CC[C@]3(O)C2)[C@H](O)[C@H](O)[C@H]1O", "cytotoxicity call": "active"}
{"smiles": "COc1cc(C(=O)O)cc(OC)c1OC", "cytotoxicity call": "inactive"}
{"smiles": "CC(=O)Oc1ccc(Cl)c2cccnc12", "cytotoxicity call": "active"}
{"smiles": "CN1[C@@H]2CC[C@@H]1C[C@H](O)C2", "note": "(some centres undefined)", "cytotoxicity call": "inactive"}
{"smiles": "NCc1cccnc1", "cytotoxicity call": "inactive"}
{"smiles": "CN1[C@@H]2CNc3ccccc3[C@@H]2[C@@H]1CO", "cytotoxicity call": "inactive"}
{"smiles": "N=C(N)NO", "cytotoxicity call": "inactive"}
{"smiles": "NCC(=O)Nc1ccc(Br)cc1C(=O)c1ccccc1", "cytotoxicity call": "inactive"}
{"smiles": "CN(C)C(=O)CN1CCN(C)C(=O)[C@]12CCN(c1ncccn1)C2", "cytotoxicity call": "inactive"}
{"smiles": "COC(=O)[C@H]1[C@H]2CO[C@@H]1CN2", "cytotoxicity call": "inactive"}
{"smiles": "CCN(CC)CCOC(=O)C(O)(c1ccccc1)c1ccccc1.Cl", "cytotoxicity call": "inactive"}
{"smiles": "C=C(CCCCCCCCCCCCCCCC)OOC[C@@H](COP(=O)(ON)O[C@@H]1[C@H](O)[C@H](O)[C@@H](OP(=O)(O)ON)[C@H](OP(=O)(O)ON)[C@H]1O)OOC(=C)CC/C=C/C/C=C/C/C=C/C/C=C/CCCCC", "note": "(some centres undefined)", "cytotoxicity call": "active"}
{"smiles": "CCC(CC)C(=O)N[C@@H]1[C@@H]2CNC[C@@H]21", "cytotoxicity call": "inactive"}
{"smiles": "C1CCC(NC2CCCC2)CC1", "cytotoxicity call": "inactive"}
{"smiles": "COc1ccc2c3c([nH]c2c1)C(C)=NCC3", "cytotoxicity call": "inactive"}
{"smiles": "Cc1cc(C)nc(NC2=NCCN2)n1", "cytotoxicity call": "inactive"}
{"smiles": "O=C1NC(=O)C(=C[C@@H]2CC=CCC2)C(=O)N1", "cytotoxicity call": "inactive"}
